Bioassay records (PubChem)
PfHsp90 yeast 2 = inhibits growth of yeast expressing Plasmodium falciparum Hsp90; inhibition, % at 9.4 µM; 310,000 compounds, 0.32% hits; S. cerevisiae expressing PfHsp90, BacTiter-Glo ATP, 48 h; yeast lacking PDR1 and PDR3 efflux regulators;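 active means every replicate shows inhibition above about 80%, whatever the replicate mean, limit read from the data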;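 further: 0% = DMSO neutral controls and 100% = 20 µM radicicol positive controls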
Mot1-301 SUMO = blocks SUMOylation pathway, rescuing yeast Mot1-301 growth; 320,000 compounds, 1% hits; growth rescue, % at 18.8 µM; S. cerevisiae Mot1-301 growth rescue, ATP luminescence, 38.5C; percent above DMSO median, 100 means doubled;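 active means every valid replicate shows activation above 250% relative to neutral control wells; inactive means the rest, any valid replicate at or below 250%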;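 further: OY570 slx delta 5 strain wells were the positive control but not used for scaling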
tim23-1 inh = inhibits growth of tim23-1 mutant yeast. S. cerevisiae tim23-1 growth, BacTiter-Glo luminescence, 24 h. AID 463212. inhibition, % at 20 µM. 330,000 compounds, 1.3% hits;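 active means growth inhibition of the mutant yeast at or above 50%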;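 further: temperature-sensitive mutant grown at 25 °C; plate controls were DMSO-treated mutant yeast for no effect and medium wells lacking yeast for full effect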
tim10-1 inh = inhibits growth of tim10-1 mutant yeast | 330,000 compounds, 2.2% hits | S. cerevisiae tim10-1 ts strain growth, BacTiter-Glo, 24 h | AID 463190 | inhibition, % at 20 µM;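 active means inhibition of at least 40%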;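 further: mutant grown at 25 °C; 0% = DMSO wells with yeast and 100% = wells holding no yeast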
TIM10 inh = TIM10 yeast growth inhibition; AID 463195; 330,000 compounds, 1.4% hits; inhibition, % at 10 µM; S. cerevisiae TIM10 strain growth, BacTiter-Glo luminescence, 24 h;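 active means inhibition of 40% or more at the single tested concentration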;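 further: wild-type TIM10 isogenic control strain grown at permissive 25 °C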
tim10-1 conf = tim10-1 yeast growth inhibition, confirmed; 7,400 compounds, 56% hits; S. cerevisiae tim10-1 ts strain growth, BacTiter-Glo, 24 h; inhibition, % at 20 µM; AID 463213; shares compounds with tim10-1 inh;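 active means inhibition of yeast growth at or above a set limit in either of two repeat tests at 20 µM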;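 further: tim10-1 mutant grown at permissive 25 °C to find synthetic lethal compounds; 0% = DMSO yeast wells and 100% = medium wells without yeast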
TIM10 conf = confirmation of TIM10 yeast growth inhibitors; shares compounds with TIM10 inh; S. cerevisiae tim10 strain growth, BacTiter-Glo luminescence, 24 h; inhibition, % at 10 µM; 4,600 compounds, 63% hits; AID 463215;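 active means inhibition of yeast growth at or above a set limit in either of two replicates at 10 µM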;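 further: this counterscreen used the strain with wild-type TIM10; 0% = yeast with DMSO and 100% = medium wells lacking yeast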
* hit, by the source's call; i = inactive; . = no result shown. Only some compounds are listed: those with a hit (about 4.4% of all), similar ones and a draw of the others.

SMILES | PfHsp90 yeast 2 | Mot1-301 SUMO | tim23-1 inh | tim10-1 inh | TIM10 inh | tim10-1 conf | TIM10 conf
CC1CCN(C(=S)SCc2nc(N)nc(Nc3ccccc3)n2)CC1 | 12 | 5 | 42 | 41* | 43* | 19 | 34*
CCOC(=O)C1CN(S(=O)(=O)c2cccs2)c2ccc(CC(=O)OC)cc2O1 (centres undefined) | 0 | 7 | 24 | 30 | 11 | . | .
CC(C)C(=O)Nc1ccc(-c2nc3ncccc3o2)cc1 | 1 | -8 | 22 | 22 | 23 | . | .
Cc1ccc(NC(=O)C2CCCN(S(=O)(=O)c3ccc(-n4cnnn4)cc3)C2)cc1 (centres undefined) | 27 | 24 | 1 | 2 | -12 | . | .
CC(C)(C)OC(=O)N1CCCC1C(=O)NCCc1ccccc1 (centres undefined) | -37 | -5 | 1 | -2 | -6 | . | .
Cc1nn(-c2cccc(Cl)c2)c2c1C(c1ccncc1)C(C#N)=C(N)O2 (centres undefined) | . | -15 | 15 | 36 | 28 | . | .
COc1ccc2c(c1)S/C(=C\C(=O)c1ccncc1)N2C | 75 | 26 | 41 | 54* | 82* | 73* | 85*
O=C(C1CCC1)N1CCc2cc(S(=O)(=O)N3CCN(c4ccccn4)CC3)ccc21 | 0 | 64 | -11 | 69* | 56* | 69* | -25
N/C(=N\OC(=O)Cc1ccc(-c2ccccc2)cc1)c1ccccn1 | -1 | -17 | 30 | 54* | 53* | 50* | 28
Cc1ccc(C)n1N1C(=O)/C(=C\c2ccc(Cl)cc2)SC1=S | 13 | -28 | 7 | 69* | 63* | 61* | 64*
Cc1cccc(NC(=O)C2CCN(S(=O)(=O)c3cccc4nsnc34)CC2)n1 | 7 | -14 | 20 | 22 | 8 | . | .
CCOC(=O)c1ccc(Nc2nnc(C)c3ccccc23)cc1 | 4 | -1 | 33 | 22 | 21 | . | .
Cc1nc([N+](=O)[O-])c(Br)n1CC(=O)c1ccc(Br)cc1 | . | 31 | 40 | 48* | 40 | 35* | 40*
COCCNC(=O)C(c1cccs1)N(CCc1ccccc1)C(=O)Cn1nnc2ccccc21 (centres undefined) | 4 | -5 | 11 | 10 | 3 | . | .
O=C(/C=C/c1ccccc1[N+](=O)[O-])c1ccc(F)cc1 | 3 | -6 | 45 | 47* | 43* | 44* | 26
C=CCc1c(C)c(C#N)c2nc3ccccc3n2c1NCCN(C)C | 109* | -3 | 43 | 49* | 80* | 60* | 85*
CC1CCN(c2nc3nonc3nc2Nc2ccc(F)cc2)CC1 | -22 | 104 | 35 | 41* | 45* | 44* | 26
Oc1ccc(/C=N/NC(=S)NC2CC3CCC2C3)cc1 (centres undefined) | -10 | 4 | 42 | 42* | 58* | 30 | 27
CCN(CC1COc2ccccc2O1)C(=S)NC1CC2CCC1C2 (centres undefined) | 11 | -7 | 20 | 37 | 38 | . | .
COC(=O)CCC(=O)c1oc2ccc(Br)cc2c1N | . | -21 | 45 | 41* | 44* | 34* | 31*
C[C@H](NC(N)=O)C(=O)Nc1ccc(N2CCOCC2)c(S(=O)(=O)Nc2ccc(Cl)cc2)c1 | . | . | 15 | 6 | 9 | . | .
O=c1c2sc(-c3ccccc3)cc2nc2n1CCC2 | 67 | -7 | 50 | 64* | 78* | 65* | 73*
O=C(/C=C/c1cccc(Cl)c1)c1nc2ccccc2[nH]1 | 65 | 125 | 15 | 50* | 58* | 41* | 63*
Cc1nn(C(C)(C)C)c(OC(=O)c2ccco2)c1Sc1ccccc1 | -16 | 106 | 44 | 49* | 47* | 39* | 46*
COc1ccc(C(=O)Nc2ccccc2C(=O)N/N=C/c2cccc3ccccc23)cc1 | . | 9 | 47 | 60* | 56* | 57* | 37*
SMILES | PfHsp90 yeast 2 | Mot1-301 SUMO | tim23-1 inh | tim10-1 inh | TIM10 inh | tim10-1 conf | TIM10 conf
Cc1cccc(N2CCN(C(=O)c3ccc(N4CCCC4=O)cc3)CC2)c1C | 8 | 6 | 5 | 45* | 42* | 31* | 16
Cc1ccc(S(=O)(=O)N(CC(=O)N2CCN(c3ccccc3F)CC2)C2CCCCC2)cc1 | 8 | 798 | 27 | 29 | 31 | . | .
CC(C)(C)N1OC2CC1c1nc3ccccc3n1C2 (centres undefined) | 7 | 8 | 17 | 3 | 15 | . | .
CCCOC(=O)/C(=C\c1ccc([N+](=O)[O-])o1)NC(=O)c1ccccc1 | 12 | -7 | 42 | 56* | 54* | 47* | -8
Nc1c(N)c2ccccc2oc1=O | 18 | -21 | 1 | -6 | 1 | . | .
Cc1cc(C)c(C(=O)N(CCN(C)C)CC2CCCN(Cc3ccccc3F)C2)o1 (centres undefined) | -4 | -3 | -12 | -5 | -5 | . | .
O=C(O)c1cc(NC(=O)c2ccccc2F)cc(NC(=O)c2ccccc2F)c1 | 1 | -5 | 12 | -1 | 5 | . | .
O=C(c1ccccc1)C(CN1CCCCC1)c1ccccc1 (centres undefined) | -37 | . | . | . | . | . | .
O=C(Nc1cccc(S(=O)(=O)N2CCCCC2)c1)c1ccc2ccccc2n1 | -37 | -8 | 25 | 44* | 41* | 21 | 5
CCOc1cc(C(=O)O/N=C(\N)c2ccc([N+](=O)[O-])cc2)cc(OCC)c1OCC | -15 | 4 | 16 | 61* | 46* | 49* | 42*
CC(=O)c1cccc(NC(=S)NC(=O)Cc2ccc(Cl)cc2)c1 | -21 | -21 | 21 | 2 | 36 | . | .
CC1CCCC(NC(=O)Nc2cccs2)C1C (centres undefined) | 56 | 4 | 34 | 55* | 56* | 65* | 53*
CNc1cc(CSC)nc(SCc2ccc(Cl)cc2Cl)n1 | -15 | 92 | 48 | 49* | 44* | 41* | 37*
COc1ccc(CNC(=O)CCCC(=O)n2nc(C)c3ccccc32)cc1 | -13 | -10 | 18 | 17 | 1 | . | .
CCCN(CC(=O)Nc1ccccc1OC)C(=O)CSc1ccc(Br)cc1C | 7 | -26 | 31 | 24 | 5 | . | .
Cc1nc(-c2cccc(NC(=O)C3CCCCC3)c2)cs1 | -15 | 388 | 39 | 15 | 18 | . | .
Oc1cc(NCc2cccnc2)ccc1-c1nc2ccccc2o1 | . | . | 27 | 47* | 55* | 27 | 39*
Oc1ccc(C[C@@H]2CNC(=S)N2CCCCC2CCCCC2)cc1 | -36 | 1 | 38 | 53* | 40* | 25 | 18
COc1ccc(/C(N)=N/OC(=O)c2ccc3c(c2)OCO3)cc1 | -5 | -2 | 36 | 64* | 66* | 50* | -20
